The whole screen tested about 1,200 compounds, of which about 870 (72%) were called active. Inconclusive results (about 3%) are left out.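 Rule for the calls: active = every test run fits a falling curve whose half-maximal concentration is at most twice the top valid dose; inconclusive = runs disagree, or flat 30 to 70% inhibition, or poor fit; inactive = every run inactive: flat, rising or weaker potency.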 So high a share suggests a set chosen from earlier hits. A selection follows. Potency and affinity values are given separately.
Assay: ZM109 Env clade C HIV-1 fusion inhibitors, dose response, HeLa effector, CEM target cells, luciferase, cherry-pick (AID 652058)
Conditions: HeLa Env/CEM cell fusion, 16-24 h; series mostly up to 35 µM

Activity change, negative = inhibition, inactive:
COc1ccccc1C#Cc1ccc([C@H]2[C@H](C#N)N(C(=O)C3CCCC3)[C@H]2CO)cc1, CCCCS(=O)(=O)N1CCN(C(=O)C(=O)c2cccc(C(F)(F)F)c2)CC1, COc1ccc(C)cc1NC(=O)CCNS(=O)(=O)c1ccc2c(c1)CC(C)N2C(C)=O (configuration not stated), COc1ccc(NC(=O)C(=O)NCC2CCCN2S(=O)(=O)c2cccs2)cc1 (configuration not stated), O=C(Nc1ccc(C(=O)OC2CCCCC2)cc1)c1ccncc1, Cc1cccc(/C=N\Nc2cn[nH]c(=O)c2Cl)c1, COc1ccc(NC(=O)CN2CCC(C(N)=O)(N3CCCCC3)CC2)cc1, O=C(Nc1cccc(F)c1)N[C@H]1CC[C@@H](CCNS(=O)(=O)c2cccc(Cl)c2)O[C@H]1CO, O=C(CCN1CCCCC1)N[C@@H]1CC[C@@H](CCn2cc(-c3ccccc3)nn2)O[C@@H]1CO, O=C(Nc1cccc(F)c1)N[C@@H]1CC[C@H](CCNS(=O)(=O)c2cccc(Cl)c2)O[C@@H]1CO, COc1ccc(-c2cn(CC[C@H]3CC[C@H](NS(=O)(=O)c4ccccc4C)[C@H](CO)O3)nn2)cc1, CN(C)Cc1cn(CC[C@@H]2CC[C@H](N)[C@H](CO)O2)nn1, O=C(Cc1ccncc1)N[C@H]1CC[C@@H](CCn2cc(-c3ccccc3F)nn2)O[C@@H]1CO, COc1ccc(-c2c(C)nn3c(C(F)(F)F)cc(C)nc23)cc1, CCCNC(=O)C[C@@H]1C[C@H]2c3cc(NC(=O)c4cccnc4)ccc3O[C@H]2[C@H](CO)O1, Cc1cccc(C)c1N(CC(O)Cn1c2ccccc2c2ccccc21)S(C)(=O)=O (configuration not stated), CCNC(=O)C[C@@H]1CC[C@@H]2[C@H](COC[C@@H](O)CN2C(=O)c2ccccn2)O1, O=C(Nc1nc(-c2ccc3c(c2)OCO3)cs1)c1ccncc1, CS(=O)(=O)N1CCc2cc(-c3csc(NC(=O)Cc4cccs4)n3)ccc21, CCOC(=O)[C@@H]1[C@H]2COc3cc(OC)ccc3[C@H]2N2C(=O)N(c3cccc(F)c3)C(=O)[C@@]12C, COc1ccccc1CNC(=O)C[C@H]1C[C@@H]2c3cc(NC(=O)c4cccnc4)ccc3O[C@@H]2[C@@H](CO)O1, O=C(C[C@@H]1C[C@@H]2c3cc(NC(=O)Nc4ccccc4)ccc3O[C@@H]2[C@@H](CO)O1)NCc1ccccc1, O=C(C[C@@H]1C[C@@H]2c3cc(NC(=O)c4ccc5c(c4)OCO5)ccc3O[C@@H]2[C@@H](CO)O1)NCc1ccc(Oc2ccccc2)cc1, O=C(C[C@@H]1C[C@@H]2c3cc(NS(=O)(=O)c4ccc(F)cc4)ccc3O[C@@H]2[C@H](CO)O1)NCc1ccccc1F, COC(=O)Cn1cnc2c(Cl)nc(F)nc21, CN(C)C(=O)C[C@@H]1C[C@H]2c3cc(NS(=O)(=O)c4ccc(F)cc4)ccc3O[C@H]2[C@H](CO)O1, CCCNC(=O)C[C@@H]1C[C@@H]2c3cc(NC(=O)Cc4ccncc4)ccc3O[C@@H]2[C@H](CO)O1, CCCNC(=O)C[C@@H]1C[C@@H]2c3cc(NC(=O)CN(C)C)ccc3O[C@@H]2[C@H](CO)O1, O=C(C[C@H]1C[C@@H]2c3cc(NC(=O)C4CCOCC4)ccc3O[C@@H]2[C@H](CO)O1)NCc1ccccc1, O=C(C[C@@H]1C[C@H]2c3cc(NC(=O)C4CCC4)ccc3O[C@H]2[C@H](CO)O1)NCC(F)(F)F, O=C(C[C@H]1C[C@H]2c3cc(NC(=O)C4CCC4)ccc3O[C@H]2[C@@H](CO)O1)NCc1ccc2c(c1)OCO2, CN(C)C(=O)C[C@@H]1C[C@@H]2c3cc(NS(=O)(=O)c4ccc(F)cc4)ccc3O[C@@H]2[C@@H](CO)O1, CC(=O)OC1c2ccccc2C(=O)N1c1ccccc1C (configuration not stated), O=C(COC(=O)c1cccc(S(=O)(=O)N2CCOCC2)c1)NCc1ccccc1, Cc1ccc(S(=O)(=O)N(C)c2ccc(C(=O)N3CCN(Cc4ccc5c(c4)OCO5)CC3)cc2)cc1, c1ccc(CSc2nnc([C@@H]3CCCN3)o2)cc1, Cc1nnc(SC(=O)N2c3ccccc3Sc3ccccc32)s1, Cc1ccccc1-n1c(=O)c2ccccc2n2cnnc12, O=c1c2ccccc2nnn1CSc1nnc(COc2ccc(Cl)cc2)n1Cc1ccco1, O=C(CNC(=O)c1cccc(-n2cccc2)c1)Nc1ccccc1Br, COc1cccc(S(=O)(=O)N[C@H]2CC[C@@H](CCN)O[C@@H]2CO)c1, Cc1ccc(S(=O)(=O)N[C@@H]2CC[C@H](CCNC(=O)c3ccccc3F)O[C@H]2CO)cc1, O=C(NCC[C@@H]1CC[C@@H](NS(=O)(=O)c2ccccc2F)[C@@H](CO)O1)c1ccc(F)cc1, COc1ccccc1S(=O)(=O)N[C@H]1CC[C@H](CC(=O)N2CCN(C)CC2)O[C@H]1CO, COc1cc(-c2cc(OC)c(O)c(OC)c2)cc(OC)c1O, Cc1ccc(C2Oc3ccccc3C3=C2C(c2cccs2)n2ncnc2N3)cc1 (configuration not stated), O=C(CN1CCCN(Cc2ccc(F)cc2Cl)C1=O)NC1CCCCCCC1, O=C(NCCCN1CCc2ccccc2C1)Nc1ccc(Cl)cc1, CCN(CC)S(=O)(=O)c1cccc(S(=O)(=O)c2cccc(S(=O)(=O)N(CC)CC)c2)c1, CS(=O)(=O)N(Cc1ccc(Cl)cc1)c1ccc(C(=O)NCCC2=CCCCC2)cc1, CCCNC(=O)C[C@H]1C[C@H]2c3cc(NC(=O)Cc4ccncc4)ccc3O[C@H]2[C@H](CO)O1, COc1ccc2c3c([nH]c2c1)[C@H](CO)N(C(=O)Nc1cccc(F)c1)CC31CCN(S(=O)(=O)c2ccccc2)CC1, COc1ccc(S(=O)(=O)N[C@@H]2CC[C@@H](CC(=O)NCCc3ccncc3)O[C@@H]2CO)cc1, CCCCOc1ccc(S(=O)(=O)Nc2cccnc2)cc1, CC(=O)c1ccc(S(=O)(=O)N2CCN(c3nc4c(C)c(C)ccc4cc3C#N)CC2)cc1, O=C(Nc1nc2ccccc2[nH]1)c1ccccc1F, Cn1c(CN2CCCCC2)nc2cc(NC(=O)c3ccc(Cl)cc3)ccc21, O=C(COc1ccc(-n2cnnn2)cc1)Nc1ccc(F)c(F)c1, Cc1ccc(NC(=O)c2ccc(OCC3CCCO3)cc2)cc1Cl (configuration not stated), COC(=O)[C@H](Cc1ccccc1)NC(=O)Cn1cnc(C(=O)Nc2ccc(C)c(C)c2)n1, O=C(Nc1ccc(Cl)cc1)Nc1cccc(C(=O)O)c1, Cc1ccc(NC(=O)c2ccc(CN3CCc4ccccc4C3)cc2)cc1
